# Compounds with a hit are over-represented: about 21% of the library has one in this group of screens.
# AMA1 RON2 block = AMA1-RON2 (P. falciparum) interaction inhibition; AlphaScreen AMA1-biotinylated RON2 peptide binding; Potency, µM (highest dose often 58.2 µM), for the others: top-dose activity change, negative = inhibition, most hits filed as inhibitors; actives 0.2% (n = 360,000);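 further: potency means the concentration at half of the fitted maximal effect; 0% = vehicle wells and -100% = peptide control; nearly all actives have a fitted effect of over 45% in size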
#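 AMA1 (3D7) with his tag at 25 nM final met compounds first, then biotinylated RON2 peptide at 25 nM; detection used donor plus acceptor beads, 10 µg/mL apiece, read by AlphaScreen after 30 min at room temperature.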
# Shiga toxin inh = inhibitors of Shiga toxin in Vero cells; actives 9.2% (n = 290,000); inhibition, % at 38.7 µM; Vero cells, Shiga toxin protein synthesis inhibition reporter; AID 2315; in the data active means inhibition mostly above about 28%, no sharp cut-off; inactive means mostly below about 43%; further: 0% is about no effect
# HCV inh = inhibitors of hepatitis C virus infection. Huh7.5.1 HCVcc-Cre infection, luciferase reporter, 44 h. Potency, µM (highest dose often 41.8 µM), without a hit: at the highest dose activity change, negative = inhibition, actives largely listed as inhibitors. actives 3.4% (n = 340,000); further: potency means the concentration at half of the fitted maximal effect; on the % scale 0 is the no-effect control and ±100 the full control effect
#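 A cell-based infection assay in which seeded cells (1,000 per well) receive test compound after 4 h, are inoculated with HCVcc-Cre at approximately 0.5 moi, and are incubated 44 h before luminescence detection.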
# CHX counter = affects cycloheximide protein synthesis inhibition readout, counter-screen; cell reporter, cycloheximide protein synthesis inhibition counterscreen; max response, %; actives 12% (n = 300,000); AID 2314; in the data active means max response mostly above about 13%, no sharp cut-off; inactive means mostly below about 14%; further: read at 38.3 µM for the half of the compounds with a filed dose; 0% is about no effect
# Pf growth 96h = P. falciparum growth inhibition at 96 hours; P. falciparum luciferase reporter growth, 96 h; Potency, µM (series often up to 28.7 µM), for inactives: top-dose activity change, negative = inhibition, most hits filed as inhibitors; actives 6.9% (n = 320,000); further: potency means the concentration at half of the fitted maximal effect; on the % scale 0 is the no-effect control and ±100 the full control effect
#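 Two parasite generations (96 h, 37 C, 5% CO2) of compound exposure in infected erythrocytes (0.05% parasitemia, 2% hematocrit). Luciferase-reporter P. falciparum; decreased luminescence indicates inhibited growth, aimed at apicoplast-acting delayed death.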
# Pf growth 48h = P. falciparum growth inhibition at 48 hours (one generation); actives 5.9% (n = 310,000); P. falciparum luciferase growth in erythrocytes, 48 h; Potency, µM (doses to about 28.7 µM), without a hit: at the top dose activity change, negative = inhibition, actives largely listed as inhibitors; further: potency means the concentration at half of the fitted maximal effect; on the % scale 0 is the no-effect control and ±100 the full control effect
#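 In quantitative HTS format, infected erythrocytes bearing luciferase-reporter parasites were treated for a single generation at 37 C. Luminescence after adding detection reagent served as the growth measure.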
# Active calls of the source: *; ? = inconclusive; · = not tested or not shown; [ ] = remark or other dose. Unless noted, the call rests on the fitted dose curve; in most records, active means well fitted curve in the direction sought with a large enough effect; inconclusive means small, poorly fitted or top-dose-only effect, or another doubt; inactive means no such curve, though single readings can be large; an effect the other way counts as inactive or inconclusive.
SMILES,AMA1 RON2 block,Shiga toxin inh,HCV inh,CHX counter,Pf growth 96h,Pf growth 48h
COC(=O)c1cc(NC(=O)c2c(Cl)cnn2C)cc(C(=O)OC)c1,0.0%,10.2,?,-3.7,58.7%,25.0%
COCc1cccc(-c2csc(C(C)(O)c3cccc(F)c3)n2)c1 (configuration not stated),9.9%,·,·,·,·,·
O=C(NCCc1ccccc1)C1CCC(=O)N1CCc1ccccc1 (configuration not stated),?,-11.9,11.8%,-6.4,-21.4%,-26.9%[0.00184 µM]
COc1cc(/C=C/C(=O)O)cc(S(=O)(=O)N(CC(C)C)CC(C)C)c1OC,2.1%,3.9,8.0%,-1.9,30.0%,-16.1%
COCCCNC(=O)C(=O)Nc1cc2c3c(c1)CCN3C(=O)CC2,-9.1%,-2.2,11.2%,-3.6,13.8%,15.3%
Cc1ccc(NC(=O)N2CCCCC2)cc1NC(=O)N1CCCCC1,-10.1%,-3.6,-22.2%,2.5,-0.6%,?
CCc1noc(C)c1C(=O)Nc1ccc(C(F)(F)F)cc1,0.0%,-17.3,20.8%,-4.3,37.2%,-1.2%
Cc1sc(=NC(=O)c2ccco2)n(C)c1-c1ccccc1,-6.1%,52.3*,?,40.1*,122.2%,167.8%
Cc1ccc(C(=O)NC2CCCCCCC2)cc1S(=O)(=O)N1CCOCC1,6.1%,·,?,·,9.28µM*,?
Cc1nnc(SCC(=O)Nc2sc3c(c2C#N)CCCC3)[nH]c1=O,-7.6%,-4.4,-3.6%,-1.4,14.7µM*,6.6%
CC(C)NC(=O)c1onc(CSc2ccc(Cl)cc2)c1C(=O)NC(C)C,8.2%,-2.2,?,-2.3,3.29µM*,5.22µM*
COc1ccc(CN(C)CC(=O)Nc2cccc(S(=O)(=O)N3CCCC3)c2)cc1F,0.6%,·,?,·,·,·
CC(C)Oc1cccc(C(=O)Nc2ccc(CN3CCOCC3)cc2)c1,37.0%,17.7,?,15.7*,·,-0.4%
CCC(C)Sc1ccc([C@@H]2[C@@H]3C(=O)N(CC)C(=O)[C@@H]3[C@]3(C(=O)OC)CCCCN23)cc1 (some centres not stated),0.6%,·,-8.6%,·,·,·
Cc1ccc(O)c(CNc2nc3ccccc3n2C(C)C)c1,-4.4%,11.7,?,-2.6,15.4%,8.28µM*
O=C(Nc1ccc(F)c(Cl)c1)Nc1nnc([C@H]2C[C@H](O)[C@@H](CO)O2)s1,8.8%,·,·,·,·,·
Cc1cc2oc(C(=O)N(Cc3ccc(N(C)C)cc3)CC3CCCO3)c(C)c2cc1C (configuration not stated),14.1µM*,-5.3,?,-5.1,?,?
CCOC(=O)c1sc2nc(CC(=O)OC)nc(NCc3ccc(Cl)cc3)c2c1C,0.8%,-7.0,5.62µM*,-2.1,?,·
Cc1ccccc1Nc1nccc(N(C)C)c1C#N,4.6%,7.7,17.2%,-1.2,?,23.3%
CCc1cc(=O)oc2c3c(cc(OCC(=O)NCc4ccco4)c12)OC(C)(C)CC3,-19.2%,34.4*,1.26µM*,33.2*,?,32.4%
COc1ccccc1/C=C/C(=O)NCC(=O)N/N=C/c1ccc(C)o1,0.0%,34.9,4.9%,-3.6,-18.4%,10.9%
C/C(=N\NC(=O)c1cc(C(C)(C)C)[nH]n1)C12CC3CC(CC(C3)C1)C2,71.9%,19.4,6.4%,22.7*,51.4%,2.62µM*
Cc1cccc(NC(=S)N2CCN(c3cc(C)ccc3C)CC2)c1,0.2%[11.6 µM],-19.9,4.5%,1.8,-0.1%,13.3%
CC1CC(C)(C)Nc2ccc(N=O)cc21 (configuration not stated),-12.4%,78.6*,?,50.7*,-0.9%,?
CC(=O)c1coc2c1cc(O)c1ccccc12,-3.7%,36.4,-21.9%,12.7,?,·
SMILES,AMA1 RON2 block,Shiga toxin inh,HCV inh,CHX counter,Pf growth 96h,Pf growth 48h
Cc1cccc(N2Cc3ccc(Br)cc3C2)c1,14.4%,·,-1.0%,·,·,·
CC1(C)CC(=O)C2=C(C1)Oc1ncn(Cc3ccco3)c(=N)c1C2c1ccccc1 (configuration not stated),-16.8%,-17.8,?,-2.1,6.57µM*,?
O=C(CCCN1C(=O)/C(=C/c2ccccc2Cl)SC1=S)Nc1cccnc1,-17.4%,41.7*,?,28.9*,87.3%,?
N#Cc1nc(-c2ccc(OCc3ccccc3Cl)cc2)oc1NCCCn1ccnc1,·,26.1*,4.8%,15.1*,21.2%,1.65µM*
Nc1nc2c(ncn2[C@@H]2O[C@H](CNS(=O)(=O)C3CC3)[C@@H](O)[C@H]2O)c(=O)[nH]1,18.0%,·,·,·,·,·
CC(C)CNC(=S)NC(=O)c1ccccc1Cl,12.3%,43.5*,15.8%,39.6*,37.3%,31.4%
N#Cc1c(Cl)nc(Cl)c2c1CCN(Cc1ccccc1)C2,-22.9%,-8.2,?,-3.0,?,-16.0%
C=CCn1c(-c2ccc(OC)cc2)nc2ccccc21,-4.8%,30.3*,20.5%,35.5*,0.2%,1.8%
COc1ccccc1CNC(=O)CCNS(=O)(=O)/C=C/c1ccc(C)cc1,-8.2%,·,-2.5%,·,·,·
COc1ccc(CN2C(=O)/C(=C/c3ccc(-c4ccc(Cl)c(C(=O)O)c4)o3)SC2=S)cc1,·,17.5,·,15.9,-12.4%,-8.9%
CC(=O)N1CCN(c2cc(-c3ccccc3)nc3cc(-c4cccc(Cl)c4)nn23)CC1,4.4%,·,·,·,·,·
COc1ccc(NC(=O)Nc2nc3c(s2)CCCC3)cc1,6.6%,16.4,-29.2%,19.1*,12.5%,97.0%
C=CCn1nnnc1SCC(=O)Nc1cccc(C(F)(F)F)c1,-2.2%,-8.4,9.0%,3.4,-7.2%,23.4%
O=C(CSc1nc(Nc2ccccc2)nc(N2CCOCC2)n1)Nc1ccc2c(c1)OCCO2,-16.5%,-22.7,-26.8%,-4.2,·,9.28µM*
CCN1C(=O)[C@H]2[C@@H](c3ccc(SC4CCCCC4)c(OC)c3)N3CCCC[C@@]3(C(=O)OC)[C@H]2C1=O,-19.6%,·,2.0%,·,11.7µM*,3.7µM*
CSc1ccccc1-c1nc(-c2ccncc2)no1,18.1%,81.9*,-58.1%,56.6*,-26.1%,·
C/C=C/c1ccc(OCCSc2nc(C)cc(=O)[nH]2)c(OC)c1,-8.5%,77.0*,13.5%,23.7*,-11.7%,?
CCN1C(=O)[C@H]2[C@@H](c3ccc(C)cc3)N[C@]3(CCCN(Cc4ccc(Cl)cc4)C3=O)[C@H]2C1=O,3.3%,·,·,·,·,·
CCCCN(CC)CCNC(=O)c1cc2c(=O)[nH]c3ccc(C)cc3c2s1,-5.2%,-4.9,?,6.0,8.3%,8.28µM*
COc1ccc(CCN(C)CC(O)COc2c(C)ccc(C)c2C)cc1OC (configuration not stated),18.1%,7.1,?,2.4,?,14.7µM*
CSc1ccc(CN(C)C(=O)CNC(=O)CNS(=O)(=O)c2ccc(C)c(C)c2)cc1,-1.6%,4.3,?,-4.4,-8.7%,2.4%
CCOC(=O)COc1cc(Br)c(/C=N/Nc2ccccc2)cc1OC,10.2%,-6.9,1.5%,-1.4,10.4µM*,8.28µM*
O=C(Nc1nc2ccsc2c(=O)s1)c1ccc(Cl)cc1,-6.0%,88.2*,2.0%,30.1*,305.4%,215.3%
CC1(c2nnnn2-c2ccc3c(c2)OCCO3)CCC(=O)N1CCCn1ccnc1 (configuration not stated),-4.1%,·,·,·,·,·
COC(=O)CCC(=O)c1oc2ccccc2c1N,?,89.1*,0.5%,42.3*,?,84.6%

# High-throughput results from PubChem.
